From the supplement of paper PMC6555819 come the findings set out here.

This experiment deals with PPARg:RXRa 90nM:30nM, anti-RXR (NR concentration 90 nM, RXRa partner concentration 30 nM). In words: PBM binding z-score (relative to random genomic background probes); higher = stronger binding; sequences stand for … in GC…GCGATTGACAGCGTAGAATGAAGG
An outline of the steps:
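Probes were double-stranded and carried 34-nt variable regions with direct-repeat seeds, single-nucleotide variants, half-site ablations and random human genomic background sequences, printed on custom Agilent 4×180K protein-binding microarrays. Arrays were incubated 1 h with ligand-free nuclear receptor dimers in PBS pH 7.4, 2% milk, 0.02% Triton X-100, 1 mM DTT, 0.2 mg/mL BSA and 0.4 mg/ml salmon testes DNA. Antibodies against each partner (one per run) detected binding, and scanned fluorescence was regression-normalized. Binding z-scores use the random background probes as reference.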
The sequence CCGAGTAGGTTATGGGGCACTCAGGCAACGGTGA showed a PBM binding z-score of 4.11.

TCATATAGGTAATACAGGTGGAAGTCGGCATCTA: the PBM binding z-score was found to be 3.14.

Turning to ACTAGCAGGACAAGGGTCACTCAAGATTAGTCCG, the PBM binding z-score was 7.29.

GATACAGGGTCAGCTAGAGGCCAGAGTCTGGAAA displayed a PBM binding z-score of 2.27.

With TCTAGATGGTCACGGAGGTCACACACGACGGGTA, the PBM binding z-score turned out to be 4.04.

As to CTCGAAAGGTCGGTTGAGGAGAGTATACGGATAA, the PBM binding z-score stood at 0.525.

In turn, ATCGAAAGGTCGAAGGGGAGTATACCCACCCGAA had a PBM binding z-score of 1.99.

With CCTACTGGGCCATCAGGGCATTGATATCAACGTT, the PBM binding z-score came to 0.846.

Sequence CCTACTGGGCCATCAAGTCATTGATATCAACGTT returned a PBM binding z-score of 0.805.

In the case of CGTCCAAGGTCAGAGAGGTCAGTGAATGCCGAGT, the PBM binding z-score came to 3.2.

TCGAGTAGGTTACCAATGTGGCATTCAGCTTTCT displayed a PBM binding z-score of 1.08.

CGTCCAAGGTCGATGCTAGGTCAGTGAAAGCATT registered a PBM binding z-score of -0.0604.

Sequence AGTATGAGGTTATACGTAGATCAGGGAAGAAAGT showed a PBM binding z-score of 1.07.

On to GATGCTAGGTCAGGTTGGTCAGCTAACGGGTACG, for which the PBM binding z-score is 0.0836.

Take ATATCTAGGTTATCGGGTCATTCAGTTTGCGCAT: the PBM binding z-score stood at 6.24.

CAAACTAGGTCAAGACGTCAAAGTCCGCTTCCCG had a PBM binding z-score of 6.25.

Sequence CCTAGTGGGTCAAGGTCACACACGCTATAGGTAC came in with a PBM binding z-score of 6.95.

The sequence CCGACTGGGGCAGAAAGGTTACCATTCCATCCGG yielded a PBM binding z-score of 2.13.

CAAACTCGGTCAAAGGTCAAAGTCGAGCCAACCA registered a PBM binding z-score of 12.5.

On to AGAACGAGGGCAATGAGTTTATAGCACGGGTGGC, for which the PBM binding z-score was 0.36.

For the sequence ATCGAAAGGACGACGAGGTGAGTATACACCGTTT, the PBM binding z-score worked out at 0.299.

CGAACTAGGGCATGAGTTGATAGCAAATGCCGAT: the PBM binding z-score turned out to be 3.43.

In turn, ATCCCTAGGTAAAAGTTCAGTGAATCCCGAGGAT registered a PBM binding z-score of 4.55.

As for GCTATCAGTTGAAAGGGCAACCGAATGATTCTCG, the PBM binding z-score stood at 2.69.

Consider TTACCAAGGTGAAGGTCTTTGATCCCTCTGTAGA, for which the PBM binding z-score came to 2.12.

Regarding CCTGCTAGGTCATTGTCAGCTAATCTACAGTATG, the PBM binding z-score was found to be 1.22.

With CAAACTAGATCAAGAGGTCAAAGTCCGCTTCCCG, the PBM binding z-score turned out to be 4.71.

ATATGTAGGTTAGCTGGGGTCATTCATACTAGGC returned a PBM binding z-score of 4.83.

CAAACTAGGTGAAAGGTCAAAGTCGAGCCAACCA came in with a PBM binding z-score of 14.2.

In turn, GCTGCTAGGTCAACTGTTGGTCAGCTAAAGCTCG had a PBM binding z-score of 2.23.

Turning to TCTGCTAGGTCAGTTGGTCAGCTTACGAGCTGCC, the PBM binding z-score came out at 1.39.

Consider GCGACTGGGGCATGAGCAGGTTACCATAACTTAA, for which the PBM binding z-score amounted to 0.437.

The sequence TAGCCTGGGTCATTCAGGGGCCAGTATAGAAAGC gave a PBM binding z-score of 1.47.

For the sequence TCACATAGGTAAAGGTGAAAGTCGAACGATATGA, the PBM binding z-score was 3.75.

Sequence TAGCCTAGGTCAGATCGGGCCAATATACGCTATA showed a PBM binding z-score of 0.383.

GCATTTAGGTAATACAAGGTGAAAGTCCGATTGT showed a PBM binding z-score of 0.682.

CCAGACAGGTGAGATGGTAACTCAGCCTCGATTA: the PBM binding z-score is -0.00959.

For the sequence ACTAACAGGCCAAGTTTGGGTCACTCAAACAAAG, the PBM binding z-score is 0.083.

With ATCTCTAGGTAAAGTTAGTTCAGTGAATGCAAAT, the PBM binding z-score worked out at 1.03.

CTACCAAGGTGAACAAGGTCGTTGATTACTATTC returned a PBM binding z-score of 0.622.
